# High-throughput results from PubChem BioAssay.
# Shown are actives, neighbours in structure and some others; about 7.3% of the full set was active somewhere.
# NPC1 promoter act: activators of NPC1 promoter | Potency, µM (top dose mostly 9.22 µM), inactives show at the top dose activation, hits mostly activators | Huh7 NPC1 promoter luciferase reporter, 24 h | hit rate 2.4% among 320,000; further: % of control where 0% means no effect; nearly all actives have a fitted effect of over 60% in size
#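 Luciferase expression driven by the NPC1 promoter was measured in stably transfected Huh7 cells after a 24 h compound incubation, using a luciferase reagent and a luminescence read.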
# FLuc counter: counter-screen for miR-21 project: firefly luciferase inhibitors or activators; purified FLuc, Km substrates, luminescence inhibition; Potency, µM (highest dose often 57.5 µM), without a hit: top-dose activity change, negative = inhibition, usual class: inhibitors; hit rate 6.9% among 360,000;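 further: plate controls were vehicle for no effect and reference inhibitor for full effect; nearly all actives have a fitted effect of over 55% in size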
# Target sequence (P08659 whole entry, looked up): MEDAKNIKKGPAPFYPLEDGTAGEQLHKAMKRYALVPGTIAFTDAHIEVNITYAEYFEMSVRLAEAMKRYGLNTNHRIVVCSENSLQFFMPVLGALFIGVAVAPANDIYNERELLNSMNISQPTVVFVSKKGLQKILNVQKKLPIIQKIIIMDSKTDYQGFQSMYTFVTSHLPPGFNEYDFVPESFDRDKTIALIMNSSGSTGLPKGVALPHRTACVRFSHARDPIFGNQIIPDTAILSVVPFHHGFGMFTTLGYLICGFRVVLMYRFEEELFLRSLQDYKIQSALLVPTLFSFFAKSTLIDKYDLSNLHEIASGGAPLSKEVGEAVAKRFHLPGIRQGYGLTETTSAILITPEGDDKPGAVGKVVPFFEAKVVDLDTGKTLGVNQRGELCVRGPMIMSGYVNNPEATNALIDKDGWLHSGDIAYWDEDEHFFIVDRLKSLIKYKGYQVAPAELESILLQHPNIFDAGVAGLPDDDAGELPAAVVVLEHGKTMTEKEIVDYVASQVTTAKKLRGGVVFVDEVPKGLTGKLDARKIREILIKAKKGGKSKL
#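 Purified P. pyralis luciferase (10nM final) with 10uM D-luciferin and 10uM ATP (Km levels) in 50mM Tris acetate pH 7.5, 10mM Mg acetate, 0.01% Tween-20, 0.05% BSA; qHTS 6-point titration, ~60 µM downward; luminescence read.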
# Rab9 promoter act: activators of Rab9 promoter; Potency, µM (series often up to 9.22 µM), inactives show top-dose activation, negative = inhibition, most hits filed as activators; hit rate 2.8% among 320,000; Huh7 Rab9 promoter-luciferase reporter, luminescence, 24 h; AID 485297; further: % of control where 0% means no effect; nearly all actives have a fitted effect of over 60% in size
#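 Huh7 cells stably carrying a Rab9 promoter-luciferase reporter, 1500 cells per well in OP-MEM I with 10% FBS, treated with compound 24 hours at 37C. Luciferase activity read by luminescence after 10 minutes with Amplite reagent.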
# SMN2 splice enh: SMN2 splice variant enhancement | hit rate 2.8% among 210,000 | HEK293 SMN2-luciferase splicing reporter, luminescence, 30-36 h | AID 1458 | Potency, µM (series often up to 46.1 µM), for inactives: top-dose activity change, positive = activation, hits mostly activators; further: % of control where 0% means no effect; nearly all actives have a fitted effect of over 55% in size
#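 HEK293 cells carry an SMN2 […]–luciferase reporter in which exon 7 inclusion puts luciferase in frame. Cells were plated 10-12 h before compound addition, then incubated 30-36 h at 37C. ONE-Glo luminescence was read; sodium butyrate at 4.5 mM final served as control.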
# ELG1 genotox: induces genotoxicity in HEK293T cells with luciferase-tagged ELG1. HEK293T ELG1-luciferase reporter, luminescence, 16 h. Potency, µM (doses to about 46 µM), for inactives: at the top dose activity change, positive = activation, most hits filed as activators. hit rate 1.3% among 330,000. AID 504466; further: % of control where 0% means no effect; nearly all actives have a fitted effect of over 60% in size
#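 Screening used a luciferase reporter fused to human ELG1 in HEK293T cells. Luminescence was read on a CCD plate imager after 16 hr exposure and 30 min ONE-Glo incubation.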
# KinaseGlo FLuc: counter-screen: inhibitors of Kinase-Glo firefly luciferase. Q27757. Kinase-Glo luciferase, ATP luminescence, 8 min. Potency, µM (doses to about 38.3 µM), without a hit: at the highest dose activity change, negative = inhibition, hits mostly inhibitors. hit rate 0.28% among 200,000. AID 1379; further: on the % scale 0 is the no-effect control and ±100 the full control effect; nearly all actives have a fitted effect of over 60% in size
#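 Kinase-Glo luciferase light output from ATP and luciferin was measured with 10 uM ATP, within the enzyme's linear range. Buffer: 50 mM imidazole pH 7.2, 50 mM KCl, 7 mM MgCl2, 0.01% Tween 20, 0.05% BSA; luminescence read after 8 min at ambient temperature.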
# The depositor's hits bear a star; ? = inconclusive; nt = no result shown; [ ] = remark or other dose. The call rests on the fitted dose curve; in most records, active means well fitted curve in the direction sought with a large enough effect; inconclusive means small, poorly fitted or top-dose-only effect, or another doubt; inactive means no such curve, though single readings can be large; an effect the other way counts as inactive or inconclusive. Potency means the concentration at half of the fitted maximal effect.
SMILES,NPC1 promoter act,FLuc counter,Rab9 promoter act,SMN2 splice enh,ELG1 genotox,KinaseGlo FLuc
Cc1[nH]c2ccccc2c1/C=N/Nc1nncn1N,6%,2.1µM*,?,20%,?,1%
CC(C)CC(=O)Nc1ccc(S(=O)(=O)Nc2cc3c(cc2N2CCOCC2)n(C)c(=O)c(=O)n3C)cc1,nt,-1%,nt,nt,nt,nt
CN(C(=O)C1CCCO1)c1nnc(-c2ccccn2)s1 (stereo not given),12%,15µM*,25%,3%,?,-4%
CCN(CC(=O)O)CC(=O)O,nt,nt,nt,-1%[9.22 µM],nt,-3%[7.66 µM]
COCCn1c(=NC(=O)/C=C/c2ccccc2)sc2cc(NC(C)=O)ccc21,1%,-10%,-1%,15%,2%,5%
O=C(NC1CCCC1)c1n[nH]c2ccccc12,3.2µM*,24µM*,2.8µM*,nt,?,-12%
CC(C)Oc1ccc(CNC(=O)Cn2nc(N3CCN(c4ccccc4)CC3)ccc2=O)cc1,nt,-12%,nt,nt,nt,nt
O=C(c1ccco1)N1CCC2(CC1)CN(c1ccccn1)C2,nt,nt,nt,-11%,nt,-6%
O=C(CCCc1ccccc1)NCCC1=CCCCC1,-4%,24µM*,4%,-6%,1%,1%
N#C/C(=C/c1ccc(N2CCOCC2)o1)C(=O)NC1CCCCC1,3%,12µM*,24%,nt,3%,-2%
Cc1cc(C(=O)N/N=C/C=C/c2ccccc2)n[nH]1,-4%,?,9%,nt,0%,nt
CCN(CC)c1ccc(/C=N/N2CCOCC2)cc1,3.5µM*,8.5µM*,3.2µM*,22µM*,7.3µM*,6%
COc1cc(OC)c(NC(=O)C(c2ccccc2)N2Cc3ccccc3C2=O)cc1Cl (stereo not given),nt,0%,nt,nt,nt,nt
COc1ccc(-c2[nH]c(-c3ccccc3)nc2SCC(=O)NC2CCCC2)cc1,0%,-4%,-5%,-6%,1%,0%
CCc1ccc(C2CC(=O)c3c([nH]c(C(=O)OC4CCC(C)CC4)c3C)C2)cc1 (stereo not given),nt,1%,nt,9%,nt,nt
O=C(O)c1ccc2ncsc2c1,?,?,3.5µM*,nt,14%,nt
COc1ccccc1NC(=O)C1=C(C)Nc2c(C(=O)Nc3ccc(F)cc3)cnn2C1c1cccc([N+](=O)[O-])c1 (stereo not given),nt,-6%,nt,nt,nt,nt
CCOc1ccc(/C=C2\CCc3ccccc3C2=O)cc1,2.8µM*,0.3µM*,1.1µM*,nt,?,nt
CCCC(=O)Nc1ccc(NC(=O)c2cccc(OC)c2)nc1,?,12µM*,3.2µM*,?,12%,-21%
CC(=O)c1cccc(NC(=O)Nc2ccc3c(c2)OCO3)c1,3.5µM*,4.8µM*,2.5µM*,nt,2%,nt
Cc1cc(C)n(-c2nc(NCCCO)c3c4c(sc3n2)CCCC4)n1,20%,21µM*,16%,-48%,6%,-4%
Cn1c(CCN2CCCCC2)nc2cc(NC(=O)Nc3ccccc3)ccc21,-2%,-3%,-1%,nt,13%,nt
COc1ccc(/C=N/n2c(N)nc3ccccc32)cc1OC,?,5.4µM*,26%,29%,17%,-8%
CCOC(=O)c1ccc(NC2SC(=O)N(Cc3cccc(C(=O)O)c3)C2=O)cc1 (stereo not given),nt,24µM*,nt,?,nt,nt
CC(=O)Nc1ccc(NC(=O)CSc2nnc(-c3cc(C)[nH]n3)n2N)cc1,-13%,-12%,-1%,nt,0%,nt
SMILES,NPC1 promoter act,FLuc counter,Rab9 promoter act,SMN2 splice enh,ELG1 genotox,KinaseGlo FLuc
CCOc1ccc(-c2cc(C(=O)N3CCN(c4ccc(C)cc4)C(C)C3)c3ccccc3n2)cc1 (stereo not given),nt,4.8µM*,nt,nt,nt,nt
Cc1ccc(-c2nc3c4cnn(-c5cc(Cl)ccc5Cl)c4ncn3n2)cc1,nt,-6%,nt,6%,nt,nt
COc1ccc(NC(=O)c2cccc(Oc3ccccc3)c2)cn1,-12%,19µM*,10%,nt,10%,nt
Cc1ccc(-c2nc3cc(NS(=O)(=O)c4ccc(C)cc4)ccc3o2)cc1,-1%,?,6%,-8%,6%,-7%
N/C(=N\OS(=O)(=O)c1ccc(Cl)cc1)c1ccccn1,20%,-19%,23%,-6%,23µM*,-3%
Cc1nc(-c2ccc(NC(=O)c3ccccc3)cc2)cs1,-7%,-1%,-14%,nt,-14%,-3%
COc1cccc(OC)c1OCCCOc1ccc([N+](=O)[O-])cc1Cl,5%,-3%,3%,-31%,-7%,1%
COC(=O)c1sccc1NC(=O)Nc1cc(OC)ccc1OC,0%,0%,5%,nt,3%,nt
COc1ccc(NS(=O)(=O)c2cc(OCC(N)=O)c(C)cc2Cl)cc1,-2%,3%,1%,-11%,-3%,-1%
Cc1ccccc1NC(=O)COc1ccc2c(c1)OC(C)(C)CC2=O,?,24µM*,?,nt,14%,nt
O=C(O)c1ccccc1NCn1c(=S)sc2ccccc21,nt,nt,nt,-9%[9.22 µM],nt,-6%[7.66 µM]
CC(=O)N(C)c1ccc(N=Nc2c(C)[nH]n(-c3ccccc3)c2=O)cc1,0%,-15%,-10%,nt,-7%,nt
Cc1ccc2c(CNCCc3ccccc3)c(C(=O)O)n(Cc3ccccc3C)c2c1,nt,-4%,nt,nt,nt,nt
Clc1ccc(N=NN2CCOCC2)cc1,18%,17µM*,21%,nt,?,nt
C#CCn1c(/C=C/c2ccc(Cl)cc2)nc2ccccc21,nt,0.19µM*,nt,2.5µM*,nt,nt
Cc1c(NC(=O)c2ccc(N3CCCC3)c([N+](=O)[O-])c2)cccc1-c1nc2ccccc2s1,1%,2.7µM*,17%,-37%,-5%,6%
COc1ccc(Nc2cc(C(=O)NCc3ccccc3)c3ccccc3n2)cc1,nt,-14%,nt,1%,nt,nt
COC(=O)c1ccc(COc2ccc(-c3nnn(CC(N)=O)n3)cc2)cc1,3%,-1%,-4%,15%,-13%,1%
O=C(Nc1ccc(C(=O)N2CCCCC2)cc1)c1nsc2ccccc12,nt,1.3µM*,nt,nt,nt,nt
Cc1ccc(-c2ccc(CCC(=O)O)o2)cc1,4%,11µM*,19%,?,11%,0%
CCOc1ccc(Nc2nc3ccccc3c3nnc(CC)n23)cc1,nt,-4%,nt,-13%,nt,nt
NCCSS(=O)(=O)CCN,nt,nt,nt,-8%[9.22 µM],nt,1%[7.66 µM]
O=C(CSc1ncnc2scc(-c3ccccc3)c12)Nc1ccc(C(=O)O)cc1,-40%,21µM*,9%,nt,5%,nt
O=C(Nc1nc2ccc(S(=O)(=O)N3CCCC3)cc2s1)c1ccco1,3%,?,9%,3%,2%,7%
CC(=O)Nc1ccc(NC(=O)c2ccco2)cc1,22%,?,?,18µM*,?,14%
Cc1oc(-c2ccc(Cl)cc2)nc1CS(=O)CC(=O)NCc1ccc(Cl)cc1 (stereo not given),nt,-1%,nt,-6%,nt,nt
CCc1ccccc1Nc1cc(C(=O)NC2CCC(C)CC2)c2ccccc2n1 (stereo not given),nt,5%,nt,10%,nt,nt
O=Cc1ccc(OCc2ccccn2)cc1,-1%,?,-3%,16µM*,14%,?
